# Test results reported in PubChem BioAssay (NCI).
# The panel holds about 79,000 compounds, 15% with a hit somewhere; the sample as a whole holds those more often. The source made the active and inactive calls. Cut-off read from the data, not from the text of the source: active = growth inhibition above about 70%; inactive = the rest.
# Test: NCI Yeast Anticancer Drug Screen. Data for the bub3 strain (AID 167)
# Details: S. cerevisiae bub3 mutant strain, at 50.0 µM, hits give high values
# Method: Growth inhibition of yeast strains with defined genetic alterations is measured as a screen for potential anti-cancer activity. Selected strains with alterations in DNA damage repair or cell cycle control were exposed to compounds and growth inhibition was measured relative to vehicle treated controls. The strain used in this assay is bub3
row,SMILES,growth inhibition
1,CS(=O)CC1=NC(=N)N=C1CS(C)=O (stereo not given),2.85% (inactive)
2,O=C(N/N=C/c1ccccc1O)Nc1nn[nH]n1,0.85% (inactive)
3,COc1ccc(OC)c(/C=C2\CCc3ccccc3C2=O)c1,47.7% (inactive)
4,Nc1ccc(CC(=O)O)c(N)c1,4.6% (inactive)
5,COc1cc(C2NC(=O)C(C#N)=C(Nc3cccc(C)c3)S2)ccc1O (stereo not given),-6.15% (inactive)
6,O=C(Cc1ccccc1)Cc1ccccc1,-8.65% (inactive)
7,C/C(=C\c1cc(Cl)ccc1OCC(=O)O)[N+](=O)[O-],40.8% (inactive)
8,COc1cc2c(cc1OC)[C@H](C(=O)O)[C@@H](c1ccc(OC(C)C)c(OC)c1)N(C)C2=O,15.4% (inactive)
9,O=[N+]([O-])c1ccc(N=Nc2ccc(O)c3ccccc23)cc1,-25.2% (inactive)
10,CCOC(=O)C(CCC(C)C)C(=O)OCC,4.6% (inactive)
11,O=c1[nH][nH]c(=O)c2cc([N+](=O)[O-])ccc12,-15% (inactive)
12,CC(C)CCOC(=O)c1ccccc1,-29.1% (inactive)
13,Cc1cc(N2CCC(N3CCCC3)CC2)nc(/N=C(\N)Nc2ccc(Cl)c(Cl)c2)n1,4% (inactive)
14,C=CC(O)CCC (stereo not given),-1.6% (inactive)
15,CCN=c1cc2sc3cc(NCC)c(C)cc3nc-2cc1C,-15.4% (inactive)
16,COc1cccc(Sc2ccc([N+](=O)[O-])c3no[n+]([O-])c23)c1,88.4% (active)
17,CCCCCCCCCCCCCC(=O)Oc1ccc[nH]c1=O,0.65% (inactive)
18,O=c1[nH]n(-c2ccccc2)c(=O)cc1Cl,3.55% (inactive)
19,CC1(C)S(=O)(=O)OCCOS1(=O)=O,7.35% (inactive)
20,CN1C(=O)CN2CCc3ccccc3C2c2cc(Cl)ccc21 (stereo not given),48% (inactive)

row,SMILES,growth inhibition
1,CC1(C(N)=O)CCC(C(=O)O)C1(C)C (stereo not given),-3.45% (inactive)
2,O=C(CN1CCNCC1)N1CCOCC1,-16.7% (inactive)
3,CN(C)CCC(=O)c1ccc(O)cc1,-14.8% (inactive)
4,O=S(=O)(O)c1ccc(Cl)c(Cl)c1,-19.5% (inactive)
5,CC(=O)c1c[nH]c2ccccc12,-2.25% (inactive)
6,C[C@]12CC[C@@H]3c4ccc(OCC(=O)O)cc4CC[C@H]3[C@@H]1CCC2=O,5.6% (inactive)
7,CCOc1ccc(/C=N/N=C(N)N)cc1OCC,-8.4% (inactive)
8,O=[N+]([O-])c1ccc(Sc2ccncn2)c([N+](=O)[O-])c1,-12.3% (inactive)
9,O=C(O)C(Cc1ccccc1)C(=O)O,-18.4% (inactive)
10,CCN1C(=O)/C(=C/C=C/N(C)c2ccccc2)SC1=S,20.9% (inactive)
11,C/C(=N\O)C1(O)CCCCC1,7.45% (inactive)
12,Cc1ccc(Cl)cc1NC(=O)N(C)CCO,4.05% (inactive)
13,Oc1ccccc1O,-1.6% (inactive)
14,COc1ccc(NC(=O)CCl)cc1,36.7% (inactive)
15,NC(C(=O)O)c1ccc([N+](=O)[O-])cc1 (stereo not given),-0.4% (inactive)
16,C[N+](C)=c1ccc2nc3c(cc(Nc4ccccc4)c4ccccc43)oc-2c1,38% (inactive)
17,O=C(CCNNC(=O)c1ccncc1)NCc1ccccc1,-9.8% (inactive)
18,C=C[Si](OC(C)=O)(OC(C)=O)OC(C)=O,13.7% (inactive)
19,CC(C)C(C#N)(C(C)C)C(C)C,-1.95% (inactive)
20,CN(C)c1ccc(C(c2ccc(O)cc2)c2ccc(N(C)C)cc2)cc1,-3% (inactive)
